# Experimental data as given in PubChem BioAssay (Tox21).
# A number with no mark means an inactive call. Results filed as inconclusive are left out. Activity calls are given as the source filed them. Calls follow the shape of the dose curve; as a rule, active = well fitted curve in the direction sought with a large enough effect in the repeat runs; inconclusive = weak or mixed curves; inactive = no such curve, though single readings can be large; an effect the other way counts as inactive or inconclusive.
# Assay: Caspase-3/7 induction in CHO-K1 cells by small molecules, qHTS cell viability counter screen (AID 1346979); also: nearly all actives have a fitted effect of over 35% in size; also: potency is read from the fitted curve at half-maximal effect
# Details: CellTiter-Fluor fluorescence, 17 h; series mostly up to 92.4 µM; activity change, negative = cytotoxicity: at the top concentration
# Summary of the method: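 Viability readout by fluorescence (CellTiter-Fluor) on wild-type CHO-K1 cells exposed for 16hr at 37C and 5% CO2 to compounds delivered in DMSO; reagent incubated 1hr before reading.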
# % is scaled to controls: 0 for no effect and ±100 for the full control effect.
SMILES,"activity change, negative = cytotoxicity",Potency
CC(=O)O[C@H]1CC[C@@]2(C)C(=CC[C@@H]3[C@@H]2CC[C@]2(C)C(C(C)=O)=CC[C@@H]32)C1,12.2% [at 42.5 µM],–
CCCCC(CC)COC(=O)COc1cc(Cl)c(Cl)cc1Cl (stereo not given),12.5%,–
CN(C)CC[C@@H](c1ccc(Cl)cc1)c1ccccn1,3.76% [at 42.5 µM],–
CC/C=C\CCOC(=O)C(C)C,9.39%,–
COc1ccccc1OCC(O)COC(N)=O (stereo not given),9.09% [at 42.5 µM],–
CC(=O)N[C@@H](CC(C)C)C(=O)O,-0.818% [at 42.5 µM],–
CC(C)S,-4.8%,–
COC(=O)C(C)O (stereo not given),0.649%,–
c1ccc(CN(CC2=NCCN2)c2ccccc2)cc1,0.248% [at 42.5 µM],–
O=Cc1ccc(F)c(Br)c1,-0.84%,–
CCCCNc1cc(C(=O)O)cc(S(N)(=O)=O)c1Oc1ccccc1,1.32% [at 42.5 µM],–
NCCC(O)(P(=O)(O)O)P(=O)(O)O,11.2% [at 42.5 µM],–
CC(C)C[C@H](NC(=O)OCC1c2ccccc2-c2ccccc21)C(=O)O,6.33%,–
C1CSCCS1,4.55%,–
CC(C)C(=O)OCC(C)(C)C(O)C(C)C (stereo not given),6.54%,–
COC(C)CCO (stereo not given),8.55%,–
OC[C@H]1O[C@@H](O[C@H]2[C@H](O)[C@@H](O)[C@H](O)O[C@@H]2CO)[C@H](O)[C@@H](O)[C@H]1O,10.2%,–
CCCCNCCCC,1.67%,–
NNS(=O)(=O)c1ccc(Oc2ccc(S(=O)(=O)NN)cc2)cc1,6.72%,–
CCC(=O)c1ccc2c(c1)N(CCCN(C)C)c1ccccc1S2,-13.6% [at 42.5 µM],–
OCCN(CCO)CCN(CCO)CCO,5.2%,–
O=C(O)CN(CCN(CC(=O)O)CC(=O)O)CCN(CC(=O)O)CC(=O)O,–,13 µM (active)
CCN(CC)C(=O)N(CC)CC,1.57%,–

# Assay: Caspase-3/7 induction in CHO-K1 cells by small molecules, qHTS assay (AID 1346980); also: nearly all actives have a fitted effect of over 15% in size
# Details: CHO-K1 caspase-3/7 induction, Caspase-Glo luminescence, 17 h; series mostly up to 92.4 µM; caspase-3/7 activation: at the top concentration
# Summary of the method: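 Wild-type cells were seeded at 1,500 per well and settled 5 hr at 37 C, 5% CO2, then exposed to DMSO-dissolved compounds for 17 hr. Caspase-Glo 3/7 reagent was added, and luminescence was read after 30min at room temperature.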
row,SMILES,caspase-3/7 activation
1,CC(=O)O[C@H]1CC[C@@]2(C)C(=CC[C@@H]3[C@@H]2CC[C@]2(C)C(C(C)=O)=CC[C@@H]32)C1,1.36% [at 42.5 µM]
2,CCCCC(CC)COC(=O)COc1cc(Cl)c(Cl)cc1Cl (stereo not given),-0.129%
3,Clc1cccc(-c2cc(Cl)cc(Cl)c2)c1,2.97%
4,CCCCCCCCCCCCOCCOS(=O)(=O)O,-1.06%
5,CN(C)CC[C@@H](c1ccc(Cl)cc1)c1ccccn1,0.129% [at 42.5 µM]
6,CC/C=C\CCOC(=O)C(C)C,0.0796%
7,OCCN1CCN(CCO)CC1,-1.63%
8,O=C1N(c2ccccc2)c2ccccc2C1(Cc1ccncc1)Cc1ccncc1,2.18% [at 42.5 µM]
9,COc1ccccc1OCC(O)COC(N)=O (stereo not given),0.0042% [at 42.5 µM]
10,CC(=O)N[C@@H](CC(C)C)C(=O)O,-1.59% [at 42.5 µM]
11,C[C@]12CCC(=O)C=C1CC[C@@H]1[C@@H]2CC[C@@]2(C)[C@H]1CC[C@]2(O)C(=O)CO,-1.53% [at 42.5 µM]
12,CCCC1CCC(=O)O1 (stereo not given),0.0113%
13,CC(C)S,1.02%
14,COC(=O)C(C)O (stereo not given),-1.34%
15,CCOc1ccc(OCC)c(Cl)c1,-0.278%
16,Cc1nc(N)nc(N)c1-c1ccc(Cl)c(Cl)c1,0.902% [at 42.5 µM]
17,c1ccc(CN(CC2=NCCN2)c2ccccc2)cc1,1.83% [at 42.5 µM]
18,Cc1cc2nc(N)sc2cc1C,-6.14%
19,O=Cc1ccc(F)c(Br)c1,-0.704%

row,SMILES,caspase-3/7 activation
1,CCCCNc1cc(C(=O)O)cc(S(N)(=O)=O)c1Oc1ccccc1,-0.298% [at 42.5 µM]
2,NCCC(O)(P(=O)(O)O)P(=O)(O)O,0.796% [at 42.5 µM]
3,CC(C)O,0.179%
4,CC(C)C[C@H](NC(=O)OCC1c2ccccc2-c2ccccc21)C(=O)O,-0.43%
5,C1CSCCS1,-0.0059%
6,CC(C)C(=O)OCC(C)(C)C(O)C(C)C (stereo not given),0.393%
7,COC(C)CCO (stereo not given),0.845%
8,O=C(Cl)c1cccc([N+](=O)[O-])c1,-0.756%
9,OC[C@H]1O[C@@H](O[C@H]2[C@H](O)[C@@H](O)[C@H](O)O[C@@H]2CO)[C@H](O)[C@@H](O)[C@H]1O,-1.58%
10,NC(Cc1ccc(F)cc1)C(=O)O (stereo not given),2.35% [at 8.39 µM]
11,O=C1C=CC(=O)O1,-0.334%
12,CCCCNCCCC,0.173%
13,NNS(=O)(=O)c1ccc(Oc2ccc(S(=O)(=O)NN)cc2)cc1,-1.14%
14,CCC(=O)c1ccc2c(c1)N(CCCN(C)C)c1ccccc1S2,-1.28% [at 42.5 µM]
15,OCCN(CCO)CCN(CCO)CCO,-0.0583%
16,CC1=C2[C@H](/C=C(\C)C(=O)O)CC[C@@H](C)[C@H]2CC1,-1.16%
17,O=C(O)CN(CCN(CC(=O)O)CC(=O)O)CCN(CC(=O)O)CC(=O)O,5.14% [at 19 µM]
18,CCN(CC)C(=O)N(CC)CC,0.591%
19,COC(=O)/C=C(/C)N,-0.782% [at 42.5 µM]

# Assay: Caspase-3/7 induction in HepG2 cells by small molecules, qHTS cell viability counter screen (AID 1346981); also: nearly all actives have a fitted effect of over 30% in size
# Details: CellTiter-Fluor fluorescence, 17 h; series mostly up to 92.4 µM; activity change, negative = cytotoxicity: at the top concentration
# Summary of the method: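 CellTiter-Fluor fluorescence measured viability in the same wells used for Caspase-Glo 3/7. HepG2 (wild type) at 2,000 cells/well were pre-incubated 5 hr, dosed, and given reagent at 16 hr, with 1 hr further at 37C.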
row,SMILES,"activity change, negative = cytotoxicity"
1,CC(=O)O[C@H]1CC[C@@]2(C)C(=CC[C@@H]3[C@@H]2CC[C@]2(C)C(C(C)=O)=CC[C@@H]32)C1,-1.39% [at 42.5 µM]
2,CCCCC(CC)COC(=O)COc1cc(Cl)c(Cl)cc1Cl (stereo not given),11.1%
3,Clc1cccc(-c2cc(Cl)cc(Cl)c2)c1,-0.13%
4,CCCCCCCCCCCCOCCOS(=O)(=O)O,-4.66%
5,CN(C)CC[C@@H](c1ccc(Cl)cc1)c1ccccn1,-14.5% [at 42.5 µM]
6,CC/C=C\CCOC(=O)C(C)C,0.739%
7,OCCN1CCN(CCO)CC1,1.48%
8,COc1ccccc1OCC(O)COC(N)=O (stereo not given),9% [at 42.5 µM]
9,CC(=O)N[C@@H](CC(C)C)C(=O)O,7.62% [at 42.5 µM]
10,CCCC1CCC(=O)O1 (stereo not given),0.898%
11,CC(C)S,0.627%
12,COC(=O)C(C)O (stereo not given),4.86%
13,CCOc1ccc(OCC)c(Cl)c1,-1.44%
14,Cc1nc(N)nc(N)c1-c1ccc(Cl)c(Cl)c1,-0.267% [at 42.5 µM]
15,c1ccc(CN(CC2=NCCN2)c2ccccc2)cc1,-3.04% [at 42.5 µM]
16,Cc1cc2nc(N)sc2cc1C,4.26%
17,O=Cc1ccc(F)c(Br)c1,7.11%

row,SMILES,"activity change, negative = cytotoxicity"
1,CCCCNc1cc(C(=O)O)cc(S(N)(=O)=O)c1Oc1ccccc1,-0.617% [at 42.5 µM]
2,NCCC(O)(P(=O)(O)O)P(=O)(O)O,3.3% [at 42.5 µM]
3,CC(C)O,-1.97%
4,CC(C)C[C@H](NC(=O)OCC1c2ccccc2-c2ccccc21)C(=O)O,3.88%
5,CC(C)C(=O)OCC(C)(C)C(O)C(C)C (stereo not given),-0.351%
6,COC(C)CCO (stereo not given),-0.619%
7,O=C(Cl)c1cccc([N+](=O)[O-])c1,4.76%
8,OC[C@H]1O[C@@H](O[C@H]2[C@H](O)[C@@H](O)[C@H](O)O[C@@H]2CO)[C@H](O)[C@@H](O)[C@H]1O,6.62%
9,NC(Cc1ccc(F)cc1)C(=O)O (stereo not given),-1.98% [at 8.39 µM]
10,O=C1C=CC(=O)O1,9.7%
11,CCCCNCCCC,1.85%
12,NNS(=O)(=O)c1ccc(Oc2ccc(S(=O)(=O)NN)cc2)cc1,-2.89%
13,OCCN(CCO)CCN(CCO)CCO,2.99%
14,CC1=C2[C@H](/C=C(\C)C(=O)O)CC[C@@H](C)[C@H]2CC1,-0.0003%
15,CCN(CC)C(=O)N(CC)CC,3.48%
16,COC(=O)/C=C(/C)N,7.45% [at 42.5 µM]
17,Cc1nc(-c2ccccn2)ncc1C(=O)Nn1cc(C)c2cc(F)ccc21,7.14%
